About 83,000 compounds went through this panel and 20% of them were active in at least one assay; those are over-represented in the sample as a whole.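 Note: values are percent growth. 100 is the growth of untreated cells, values between 100 and 0 indicate rising inhibition; between -100 and 0 indicates cell death.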 Values without a mark were called inactive. Active and inactive are the calls of the source. The calls were made as follows: active = growth percent below 10; inactive = the rest.
These compounds were tested on SK-OV-3 ovarian (assay: NCI-60 one-dose screen, 48 h (100 = growth as untreated, 0 = no growth, -100 = all killed)). Conditions: 10 µM.

Structure (SMILES)	growth
CC[C@]12C=CCN3CC[C@@]4(c5ccc(OC)cc5N(C)[C@H]4[C@@](O)(C(=O)OC)[C@@H]1OC(=O)CCCC[P+](C1CCCCC1)(C1CCCCC1)C1CCCCC1)[C@@H]32	-22.3% (active)
CC(=O)Oc1ccccc1C(=O)[Se]C(=NC(C)C)NC(C)C	-95.6% (active)
COCCOCCOCCOc1ccc(-n2cc(CCCN(CCNc3ccnc4cc(Cl)ccc34)C(=O)CCC(=O)O[C@@H]3O[C@@H]4OC5(C)CC[C@H]6[C@H](C)CC[C@@H]([C@H]3C)[C@@]46OO5)nn2)cc1	76.1%
C[C@H]1[C@@H](CC(=O)N[C@@H](Cc2coc3ccccc23)B(O)O)O[C@@H]2OC3(C)CC[C@H]4[C@H](C)CC[C@@H]1[C@@]24OO3	-22.9% (active)
COP(=O)(CC(F)(F)C(F)(F)F)OC	118%
CC12OOC(C)(OO1)C2CCC(=O)NCCNc1ccnc2cc(Cl)ccc12 (stereo not given)	91.2%
CC[C@]12C=CCN3CC[C@@]4(c5ccc(OC)cc5N(C)[C@H]4[C@@](O)(C(=O)OC)[C@@H]1OC(=O)CCC[P+](c1ccc(C)cc1)(c1ccc(C)cc1)c1ccc(C)cc1)[C@@H]32	-81% (active)
CC(C)N=C([Se])NC(=O)c1ccccc1	-57.2% (active)
CC[C@]12C=CCN3CC[C@@]4(c5ccc(OC)cc5N(C)[C@H]4[C@@](O)(C(=O)OC)[C@@H]1OC(=O)CCC[P+](C1CCCCC1)(C1CCCCC1)C1CCCCC1)[C@@H]32	-7.72% (active)
CC1=C(COCCOC(=O)c2ccc(S(=O)(=O)F)cc2)C2=C(C)C3(CC3)[C@@](C)(O)C(=O)C2=C1	-5.65% (active)

From PubChem BioAssay (NCI)
